Tau fluor counter – Counterscreen qHTS for Inhibitors of Tau Fibril Formation, Fluorescence Polarization; AID 1463, 2008; tau K18 P301L Alexa594 fluorescence, heparin fibrillization; Potency, µM (series often up to 57.7 µM), without a hit: at the highest dose activity change, negative = decrease; hit rate 0.93% among 280,000; note: nearly all actives have a fitted effect of over 55% in size
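Human K18 P301L tau (15 uM unlabeled plus 0.24 uM Alexa 594-labeled, final) in 100 mM sodium acetate pH 7 was mixed with compound and 20 uM heparin and incubated 6 hr at 37 C.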
NPSR antag – qHTS Assay for Antagonists of the Neuropeptide S Receptor: cAMP Signal Transduction; hit rate 1% among 220,000; CHO-NPSR cells, cAMP TR-FRET, antagonist mode; Potency, µM (doses to about 38.3 µM), without a hit: at the top dose activity change, negative = inhibition, usual class: inhibitors; Q6W5P4; note: nearly all actives have a fitted effect of over 50% in size
Target sequence (Q6W5P4 whole entry, looked up): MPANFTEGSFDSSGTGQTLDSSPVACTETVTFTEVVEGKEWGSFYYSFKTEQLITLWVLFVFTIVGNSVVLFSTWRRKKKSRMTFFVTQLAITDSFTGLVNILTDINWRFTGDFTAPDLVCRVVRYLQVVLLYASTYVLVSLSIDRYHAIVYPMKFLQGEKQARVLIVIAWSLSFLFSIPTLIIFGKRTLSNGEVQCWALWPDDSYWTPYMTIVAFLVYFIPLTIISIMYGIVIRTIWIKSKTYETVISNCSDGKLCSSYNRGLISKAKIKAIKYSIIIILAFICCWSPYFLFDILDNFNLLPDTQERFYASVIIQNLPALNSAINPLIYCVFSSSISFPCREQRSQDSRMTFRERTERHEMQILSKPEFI
Tau FP inhib – qHTS for Inhibitors of Tau Fibril Formation, Fluorescence Polarization. Potency, µM (series often up to 57.7 µM), for inactives: at the highest dose activity, negative = inhibition, usual class: inhibitors. Microtubule-associated protein tau (Homo sapiens), P10636. K18 P301L tau heparin fibrillization, Alexa594 FP, 6 h. hit rate 0.39% among 280,000; note: nearly all actives have a fitted effect of over 55% in size
Target sequence (P10636 561-689 P618L limits assumed): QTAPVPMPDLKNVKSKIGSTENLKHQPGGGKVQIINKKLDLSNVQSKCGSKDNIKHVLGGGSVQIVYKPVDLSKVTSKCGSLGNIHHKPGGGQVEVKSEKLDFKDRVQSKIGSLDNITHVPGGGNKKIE
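Steps: dispense K18 P301L tau (15 uM plus 0.24 uM Alexa 594 tracer, final) in pH 7 sodium acetate; add compound; add heparin (20 uM final); incubate 6 hr, 37 C; add ThT (30 uM final); after 1 hr ambient, read FP.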
Tau ThT inhib – qHTS for Inhibitors of Tau Fibril Formation, Thioflavin T Binding; Microtubule-associated protein tau (Homo sapiens), P10636; recombinant tau K18 P301L (four-repeat tau fragment), heparin-induced fibrillization, ThT fluorescence; Potency, µM (series often up to 57.4 µM), inactives show at the highest dose activity, negative = inhibition, actives largely listed as inhibitors; hit rate 2.1% among 270,000; note: nearly all actives have a fitted effect of over 55% in size
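K18 P301L tau (15 uM + 0.24 uM Alexa 594-tagged), heparin 20 uM, NaOAc pH 7, 6 h 37 C; ThT 30 uM, 1 h RT, ex 450/em 510 nm.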
KinaseGlo FLuc – Counterscreen for Luciferase (Kinase-Glo TM) Inhibition | Kinase-Glo luciferase, ATP luminescence, 8 min | Potency, µM (highest dose often 38.3 µM), for inactives: top-dose activity change, negative = inhibition, hits mostly inhibitors | hit rate 0.28% among 200,000; note: nearly all actives have a fitted effect of over 60% in size
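Kinase-Glo luciferase light output from ATP and luciferin was measured with 10 uM ATP, within the enzyme's linear range. Buffer: 50 mM imidazole pH 7.2, 50 mM KCl, 7 mM MgCl2, 0.01% Tween 20, 0.05% BSA; luminescence read after 8 min at ambient temperature.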
* hit, by the source's call; ? = inconclusive; / = no result shown; [ ] = another dose, or the depositor's remark. An excerpt weighted towards active compounds, which were near 3.3% of everything screened. Calls come from the whole dose curve; as a rule, active = well fitted curve in the direction sought with a large enough effect; inconclusive = small, poorly fitted or top-dose-only effect, or another doubt; inactive = no such curve, though single readings can be large; an effect the other way counts as inactive or inconclusive. % is set by controls: 0 for no effect and ±100 for the full control effect; potency is the fitted concentration of half-maximal effect.

SMILES	Tau fluor counter	NPSR antag	Tau FP inhib	Tau ThT inhib	KinaseGlo FLuc
COc1ccc(NC(=O)Cn2c(SCc3cc(C)ccc3C)nc3ccncc32)c(OC)c1OC	8.91µM*[quencher]	/	-7.6%	?	/
COC(=O)c1cc(C)nc2c1c(=O)nc(SCc1cccc(C)c1)n2C1CC1	0.3%	/	0.2%	-4.1%	/
Oc1ccccc1-c1nc(-c2cccs2)c(-c2cccs2)[nH]1	4.47µM*[quencher]	/	?	14.1µM*	/
CCOc1ccc(/C=C2\SC(=S)N(NS(=O)(=O)c3ccccc3)C2=O)cc1OC	-6.1%	-34.1%	7.5%	14.1µM*	/
Cc1ccccc1CSc1cn(CC(=O)N2CCCCC2)c2ccccc12	-25.7%	/	-5.4%	?	/
COC(=O)c1c(NC(=O)/C=C/C(=O)O)sc(C)c1-c1ccc(C)cc1	5.1%	-49.5%	6.1%	-10.8%	3.6%
Cc1ccc(CN(Cc2ccco2)C(=O)c2cccc(C)c2)cc1	-13.4%	/	2.9%	-17.0%	/
CC1=NN(c2ccccc2)C(=O)/C1=C\c1cc(C)n(C)c1C	-13.4%	-33.7%	?	3.55µM*	/
Oc1ccc2ccccc2c1C=Nc1ccc(N2CCOCC2)cc1	?	-24.5%[46.1 µM]	-8.6%	5.01µM*	-7.3%
Cc1nn(-c2ccccc2)c(N2CCCC2)c1/C=N/Nc1ccc(S(=O)(=O)Nc2ccccc2)cc1[N+](=O)[O-]	2.5%	-19.8%	7.1%	6.3%	-11.6%
CCn1c(C)c(C2N3CC4(C)CN2CC(C)(C3)C4=O)c2ccccc21 (stereo not drawn)	-6.8%	/	2.2%	2.4%	/
COc1ccc(-c2nc(SCC(=O)NC3CCCC3)c(-c3ccc(F)cc3)[nH]2)cc1	14.1µM*[quencher]	/	8.5%	?	/
Cn1c(O)c(/C=C2\C=Nc3ccccc32)sc1=Nc1ccc(C(=O)O)cc1	-25.8%	-18.0%	9.1%	/	/
Nc1ccc(Cc2ccc(N)c(O)c2)cc1O	?	-0.4%	?	14.1µM*	-3.1%
Cc1ccc(-c2nc(N/N=C/c3ccncc3)c3ccccc3n2)cc1	?	?	-13.2%	?	2.24µM*
CCC(C)Nc1nc2c(c(=O)n(C)c(=O)n2C)n1C (stereo not drawn)	-12.8%	2.9%[7.67 µM]	0.0%	-12.6%	/
COc1cc(-c2nc(-c3ccccc3)c(-c3cccs3)[nH]2)cc(OC)c1O	14.1µM*[quencher]	9.5%[46.1 µM]	8.7%	?	16.8%
COc1ccc(NC(=O)Cn2c(=O)n(-c3ccc(C)cc3)c(=O)c3c2c2cc(C)ccc2n3C)cc1	3.6%	/	-7.8%	14.1%	/
COc1cc(C2NC(=O)NC(C)=C2C(=O)OC(C)(C)C)ccc1OCC(=O)O (stereo not drawn)	2.9%	-2.8%[46.1 µM]	1.1%	-12.6%	0.7%
COc1cccc(-c2nc(SCC(=O)Nc3ccc4c(c3)OCO4)c(-c3ccccc3)[nH]2)c1	7.94µM*[quencher]	/	-5.6%	?	/
O=C(COCc1cc(-c2ccc(F)cc2)on1)Nc1cccc(Cl)c1Cl	-16.5%	/	-7.4%	-12.7%	/
O=C(NC1CCCCCC1)C1c2ccccc2C(=O)N1Cc1ccc(F)cc1 (stereo not drawn)	-23.1%	/	0.0%	-12.9%	/
N[C@@H](CSS(=O)(=O)O)C(=O)O	-11.5%	/	17.8µM*	12.6µM*	1.5%
CCOc1cc(S(=O)(=O)NCCc2c(C)[nH]c3ccc(C)cc23)ccc1F	?	/	?	-7.9%	/
COc1ccc(N=CC2=C(O)c3ccccc3C2=O)c(OC)c1	-22.5%	-10.8%[46.1 µM]	-1.6%	?	4.47µM*
SMILES	Tau fluor counter	NPSR antag	Tau FP inhib	Tau ThT inhib	KinaseGlo FLuc
O=c1ccc(N=Nc2ccccc2)ccc1O	?	47.5%	-3.2%	4.47µM*	/
Cn1c(N)c(C(=O)COC(=O)c2cc(-c3ccco3)nc3ccccc23)c(=O)n(Cc2ccccc2)c1=O	?	-30.2%	?	12.6µM*	1.4%
CCCc1cc(=O)[nH]c(SCC(=O)Nc2ccc([N+](=O)[O-])cc2C#N)n1	?	13.9%	5.1%	14.1µM*	/
Cn1nc(C(F)(F)F)c2cc(C(=O)Nc3ccc(F)cc3)sc21	-24.4%	22.7%	-18.2%	-1.6%	/
CCOc1cc(Br)c(Br)c(C=Nc2ccc(NC(C)=O)cc2)c1O	-12.1%	-12.4%[46.1 µM]	-3.2%	6.31µM*	1.7%
O=C(COc1ccc(OCc2ccccc2)cc1)NN=C1CCCC1	-4.0%	-7.1%	9.8%	?	-5.0%
O=C(CNc1ccc2ccccc2c1)N/N=C/c1ccc([N+](=O)[O-])o1	14.1µM*[quencher]	-11.8%	2.3%	?	-0.8%
CCc1cccc2c(/C=N/NC(=O)c3cccc(S(=O)(=O)Nc4ccccc4Cl)c3)c[nH]c12	11.2µM*[quencher]	-49.9%	-8.0%	14.1µM*	1.7%
N#Cc1ccccc1NC(=O)C(=O)NCC(c1cccnc1)N1CCc2ccccc21 (stereo not drawn)	-5.4%	/	-1.9%	-2.9%	/
Cc1cc(N2CCN(C)CC2)nc2ccc(NC(=O)Nc3cccc(Cl)c3)cc12	3.98µM*[quencher]	/	?	14.1µM*	/
CCOc1ccc(Br)cc1C1C(C(=O)OC)=C(C)NC2=C1C(=O)c1ccccc12 (stereo not drawn)	7.94µM*[quencher]	/	1.0%	10µM*	/
COc1ccccc1N1CCN(c2c(CN3CCCC3)c(=O)oc3ccccc23)CC1	-7.1%	/	-5.1%	-12.2%	/
Cc1ccc(-n2c(=S)[nH]c3c(oc4ccccc43)c2=O)cc1C	-14.0%	?	-1.5%	-18.1%	/
Cc1ccc(-c2nc3ccccn3c2Nc2ccccc2C)s1	?	/	6.4%	-16.0%	/
O=C(O)c1ccccc1Nc1ccccc1C(=O)O	0.1%	-7.3%[46.1 µM]	-4.7%	-3.2%	-0.8%
Cc1[nH]nc2c1C(c1ccc(-c3ccccc3C#N)o1)C(C#N)=C(N)O2 (stereo not drawn)	-28.6%	-1.7%[46.1 µM]	-0.8%	15.8µM*	/
O=C1C2[C@@H](c3ccccc3)N[C@@H](c3ccccc3)C1[C@H](c1ccccc1)N[C@H]2c1ccccc1	/	/	/	/	0.3%[7.66 µM]
CCCCCCCCCC(=O)NC(CN1CCOCC1)[C@H](O)c1ccccc1 (stereo partly drawn)	-14.4%	?	9.7%	-10.0%	-1.3%
CCc1cc(-c2n[nH]c(C)c2-c2ccc3c(c2)OCCO3)c(O)cc1O	10µM*[quencher]	/	14.4%	?	-0.4%[39.9 µM]
CCC(C(=O)NCCCN(CC)CC)n1ncn2c(cc3occc32)c1=O (stereo not drawn)	-1.3%	/	-1.4%	10.4%	/
CCc1cc(-c2n[nH]c(C)c2-c2nc3ccccc3n2C)c(O)cc1O	-25.2%	23.0%	9.4%	-4.0%	3.5%
Cc1ccc(-c2ccc(C3C(C#N)=C(N)Oc4n[nH]c(C)c43)o2)cc1 (stereo not drawn)	12.6µM*[quencher]	-12.4%[46.1 µM]	-11.7%	6.31µM*	-2.3%
CC1C/C(=C/c2ccccn2)C(=O)/C(=C/c2ccccn2)C1 (stereo not drawn)	-13.8%	?	8.91µM*	10µM*	-0.2%

Screening results as filed in PubChem BioAssay.
